Laboratory results from PubChem BioAssay (Tox21).
Results filed as inconclusive are left out. Activity calls are given as the source filed them. Unless noted, calls come from the whole dose curve; as a rule, active = well fitted curve in the direction sought with a large enough effect in the repeat runs; inconclusive = weak or mixed curves; inactive = no such curve, though single readings can be large; an effect the other way counts as inactive or inconclusive.

Assays:
[1] = A CellTox Green Cytotoxicity Assay to monitor cytotoxicity in HEK293 cells - 32 hour (AID 1224881); note: nearly all actives have a fitted effect of over 40% in size
Procedure, shortened: (§1)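 Tox21 screen in HEK293: membrane-impermeant cyanine dye fluoresces on binding dead-cell DNA; compound pinned 5 h post-seeding, plates held at 37 C, signal read repeatedly through 40 h.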

[2] = A CellTox Green Cytotoxicity Assay to monitor cytotoxicity in HepG2 cells - 0 hour (AID 1224882); note: nearly all actives have a fitted effect of over 35% in size
Procedure, shortened: (§2)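 Measurements at 0, 8, 16, 24, 32 and 40 h of treatment captured CellTox Green fluorescence in HepG2 cells that had been co-plated with reagent and preincubated 5 h at 37 C/5% CO2.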

[3] = A CellTox Green Cytotoxicity Assay to monitor cytotoxicity in HepG2 cells - 32 hour (AID 1224883); note: nearly all actives have a fitted effect of over 50% in size
Procedure, shortened: as §2

[4] = qHTS RealTime-Glo MT Cell Viability Assay in HepG2 cells - 16 hour (AID 1224885); note: nearly all actives have a fitted effect of over 50% in size
Procedure, shortened: (§3)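 Viability was tracked continuously by NanoLuc luminescence from prosubstrate reduced by living HepG2 cells, at successive time points over 40 h of compound exposure. Cells with reagent were preincubated 5 h at 37 °C before compound addition.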

[5] = qHTS RealTime-Glo MT Cell Viability Assay in HEK293 cells - 24 hour (AID 1224886); note: top concentration of the series differs between compounds; nearly all actives have a fitted effect of over 50% in size
Procedure, shortened: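 Viability tracked continuously by luminescence as live cells reduce a prosubstrate for NanoLuc; HEK293 cells preincubated 5 h, compound-treated at 37 C, and read at 0, 8, 16, 24, 32 and 40 h.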

[6] = qHTS RealTime-Glo MT Cell Viability Assay in HEK293 cells - 8 hour (AID 1224887); note: top concentration of the series differs between compounds; nearly all actives have a fitted effect of over 50% in size
Procedure, shortened: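 HEK293 + NanoLuc + prosubstrate, 600 cells/well; 5 h, 37 C/5% CO2; compound 23 nL in DMSO by pintool; 37 C; luminescence read at 0, 8, 16, 24, 32 and 40 h time points.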

[7] = A CellTox Green Cytotoxicity Assay to monitor cytotoxicity in HEK293 cells - 16 hour (AID 1224888); note: nearly all actives have a fitted effect of over 35% in size
Procedure, shortened: as §1

[8] = qHTS RealTime-Glo MT Cell Viability Assay in HepG2 cells - 0 hour (AID 1224889); note: nearly all actives have a fitted effect of over 50% in size
Procedure, shortened: as §3

[9] = A CellTox Green Cytotoxicity Assay to monitor cytotoxicity in HepG2 cells - 8 hour (AID 1224890); note: nearly all actives have a fitted effect of over 45% in size
Procedure, shortened: as §2

[10] = qHTS assay to identify small molecule antagonists of the estrogen receptor alpha (ER-alpha) signaling pathway using the BG1 cell line in the presence of 0.1 nM 17-beta-estradiol - cell viability counter screen (AID 1259241); note: nearly all actives have a fitted effect of over 40% in size
Procedure, shortened: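 Live-cell protease activity (CellTiter-Fluor fluorescence, 30 min) was read in the same wells after VM7Luc4E2 cells had been exposed to compounds with 0.1 nM 17beta-estradiol for 22 hr at 37C.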

[11] = qHTS assay to identify small molecule antagonists of the androgen receptor (AR) signaling pathway using the MDA cell line in the presence of 0.5 nM R1881 - cell viability counter screen (AID 1259242); note: nearly all actives have a fitted effect of over 45% in size
Procedure, shortened: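 Concentration-response screen of compounds for toxicity in MDA-kb2 reporter cells: 16 hr at 37C with 0.5 nM R1881, endpoint live-cell protease fluorescence measured in the reporter wells.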

[12] = target: Estrogen receptor (Homo sapiens) (UniProt P03372); assay: qHTS assay to identify small molecule antagonists of the estrogen receptor alpha (ER-alpha) signaling pathway using the BG1 cell line in the presence of 0.1 nM 17-beta-estradiol (AID 1259244); note: nearly all actives have a fitted effect of over 50% in size
Estrogen receptor (Homo sapiens), sequence (P03372 whole entry, looked up): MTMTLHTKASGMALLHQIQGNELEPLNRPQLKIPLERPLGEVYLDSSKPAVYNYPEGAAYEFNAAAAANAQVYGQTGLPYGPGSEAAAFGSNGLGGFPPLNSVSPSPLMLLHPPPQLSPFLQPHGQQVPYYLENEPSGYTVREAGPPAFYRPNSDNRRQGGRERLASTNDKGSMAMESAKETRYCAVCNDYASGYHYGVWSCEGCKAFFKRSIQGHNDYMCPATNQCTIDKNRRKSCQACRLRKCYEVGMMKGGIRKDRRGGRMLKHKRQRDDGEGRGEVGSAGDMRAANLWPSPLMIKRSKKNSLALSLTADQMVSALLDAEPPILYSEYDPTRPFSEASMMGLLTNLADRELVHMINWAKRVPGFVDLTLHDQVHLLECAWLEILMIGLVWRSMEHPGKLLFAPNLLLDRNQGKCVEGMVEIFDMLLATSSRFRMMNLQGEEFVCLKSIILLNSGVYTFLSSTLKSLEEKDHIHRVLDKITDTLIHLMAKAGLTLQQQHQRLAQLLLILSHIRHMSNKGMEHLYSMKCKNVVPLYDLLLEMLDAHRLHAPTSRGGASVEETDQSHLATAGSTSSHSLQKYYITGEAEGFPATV
Procedure, shortened: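 Compounds were tested against 0.1 nM (final) 17beta-estradiol in VM7Luc4E2 cells, which express full-length ER-alpha and an ERE-luciferase reporter; luminescence was recorded following 22 h exposure.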

[13] = qHTS assay to identify small molecule HDAC inhibitors (AID 1259364);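 note: wild-type HCT-116 cells with endogenous class I/II HDAC activity; top concentration of the series differs between compounds; nearly all actives have a fitted effect of over 45% in size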
Procedure, shortened: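 Screening used wild-type human colon HCT-116 cells incubated overnight, dosed with compounds for 2 hours, and assayed with a homogeneous luminogenic HDAC I/II reagent for 30 minutes at room temperature.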

[14] = qHTS assay to identify small molecule agonists of the sonic hedgehog signaling (Shh) pathway - cell viability counter screen (AID 1259366); note: nearly all actives have a fitted effect of over 50% in size
Procedure, shortened: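 CellTiter-Fluor fluorescence read-out, 1 hr at 37C, added after 23hr compound exposure. Cells: 3T3 Gli1-Luc, an NIH/3T3 clone with stably integrated Gli1-Luc reporter, plated 4hr before compound.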

[15] = qHTS assay to identify small molecule antagonists of the sonic hedgehog signaling (Shh) pathway - cell viability counter screen (AID 1259367); note: nearly all actives have a fitted effect of over 55% in size
Procedure, shortened: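 Fluorescence read-out (CellTiter-Fluor, 1 hr at 37C) taken after 23 hr compound treatment of 3T3 Gli1-Luc cells stimulated with conditioned medium. Cells were seeded at 2,000 per well and pre-incubated 4 hr.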

[16] = qHTS assay to identify small molecule agonists of the sonic hedgehog signaling (Shh) pathway (AID 1259368; calls by dose curve;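 note: NIH/3T3-derived 3T3Gli1-Luc cells carrying a stable Gli1-driven firefly luciferase reporter; series mostly up to about 92 µM; nearly all actives have a fitted effect of over 15% in size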)
Procedure, shortened: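 Hedgehog pathway agonism scored by increased firefly luciferase luminescence in 3T3Gli1-Luc cells treated 24 hr at 37 C; detection used a 30 min room-temperature reagent incubation.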

[17] = A CellTox Green Cytotoxicity Assay to monitor cytotoxicity in HEK293 cells - 8 hour (AID 1224884); note: nearly all actives have a fitted effect of over 35% in size
Procedure, shortened: as §1

[18] = qHTS assay to identify small molecule HDAC inhibitors - cell viability counter screen (AID 1259365)
Procedure, shortened: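 HCT-116 (wild type), 1,500 cells/well, overnight 37C/5% CO2; compound in DMSO 2hr; CellTiter-Glo 30min RT; luminescence read.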

[19] = target: Androgen receptor (Homo sapiens) (UniProt P10275); assay: qHTS assay to identify small molecule antagonists of the androgen receptor (AR) signaling pathway using the MDA cell line in the presence of 0.5 nM R1881 (AID 1259243); note: nearly all actives have a fitted effect of over 50% in size
Androgen receptor (Homo sapiens), sequence (P10275 whole entry, looked up): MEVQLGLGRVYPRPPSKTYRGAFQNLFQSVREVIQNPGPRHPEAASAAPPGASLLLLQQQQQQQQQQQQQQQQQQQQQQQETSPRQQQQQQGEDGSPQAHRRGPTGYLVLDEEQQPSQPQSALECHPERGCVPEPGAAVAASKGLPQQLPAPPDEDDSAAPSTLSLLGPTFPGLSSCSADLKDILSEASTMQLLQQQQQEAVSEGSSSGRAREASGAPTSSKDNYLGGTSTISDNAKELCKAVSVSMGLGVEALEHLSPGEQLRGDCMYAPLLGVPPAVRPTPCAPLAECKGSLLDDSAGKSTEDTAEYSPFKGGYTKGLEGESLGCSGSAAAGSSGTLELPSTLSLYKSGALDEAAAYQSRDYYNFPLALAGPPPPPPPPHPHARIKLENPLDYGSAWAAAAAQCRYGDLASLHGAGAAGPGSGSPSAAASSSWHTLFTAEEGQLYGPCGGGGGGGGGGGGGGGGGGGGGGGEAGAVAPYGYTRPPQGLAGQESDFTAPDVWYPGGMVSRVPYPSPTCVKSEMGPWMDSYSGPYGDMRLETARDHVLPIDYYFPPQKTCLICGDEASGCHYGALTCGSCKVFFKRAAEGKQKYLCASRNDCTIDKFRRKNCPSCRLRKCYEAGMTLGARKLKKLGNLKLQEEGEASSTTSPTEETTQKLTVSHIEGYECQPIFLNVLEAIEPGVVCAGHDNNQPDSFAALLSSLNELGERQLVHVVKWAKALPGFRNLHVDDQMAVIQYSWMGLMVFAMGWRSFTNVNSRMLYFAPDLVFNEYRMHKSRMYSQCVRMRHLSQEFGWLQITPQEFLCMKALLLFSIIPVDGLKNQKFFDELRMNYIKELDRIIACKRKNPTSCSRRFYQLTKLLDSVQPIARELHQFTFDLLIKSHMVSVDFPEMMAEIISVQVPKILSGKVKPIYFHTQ
Procedure, shortened: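 With R1881 held at 0.5 nM (final), compound effects on MMTV-luciferase expression in MDA-kb2 cells were scored by luminescence after a 16 hr, 37C incubation.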

[20] = qHTS assay to identify small molecule phospholipidosis (PLD) inducers (AID 1259344; active = well fitted curve in the direction sought with a large enough effect; an effect the other way counts as inactive or inconclusive)
Procedure, shortened: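 Read-out is LipidTOX Red fluorescence (ex 595/em 615) imaged in HepG2 cells after 24 h compound exposure at 37 C, with Hoechst nuclear counterstain (ex 352/em 461) allowing per-cell normalisation.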
% is set by controls: 0 for no effect and ±100 for the full control effect.

[K+]
inactive: outcome [1] | Potency [2] | Potency [3] | outcome [4] | Potency [5] | Potency [6] | outcome [7] | Potency [8] | outcome [9] | outcome [10] | outcome [11] | outcome [12] | Potency [13] | Potency [14] | Potency [15] | outcome [16]

Cc1ncc([C@@H](CCCCCCc2ccc3c(n2)NCCC3)CC(=O)O)cn1
inactive: outcome [1] | Potency [2] | outcome [17] | outcome [4] | Potency [5] | Potency [6] | outcome [7] | Potency [8] | outcome [9] | outcome [10] | outcome [11] | outcome [12] | Potency [13] | outcome [18] | outcome [16]

C1CCC2(CCCCO2)OC1
inactive: outcome [1] | Potency [2] | Potency [3] | outcome [17] | Potency [6] | outcome [7] | Potency [8] | outcome [9] | outcome [10] | outcome [11] | outcome [12] | Potency [13] | outcome [18] | Potency [14] | Potency [15] | outcome [16]

CC(C)(C#N)Nc1nc(Cl)nc(NC2CC2)n1
inactive: outcome [1] | Potency [2] | Potency [3] | outcome [4] | Potency [5] | Potency [6] | outcome [7] | Potency [8] | outcome [9] | outcome [10] | outcome [11] | Potency [13] | Potency [14] | Potency [15] | outcome [16]

C=C(C)C(=O)OCC1CCCO1 (centres undefined)
inactive: outcome [1] | Potency [2] | outcome [17] | outcome [4] | Potency [5] | Potency [6] | outcome [7] | outcome [9] | outcome [10] | outcome [11] | Potency [13] | outcome [18] | Potency [14] | Potency [15] | outcome [16]

Cc1nc2ccc(CN(C)c3ccc(C(=O)N[C@@H](CCC(=O)O)C(=O)O)s3)cc2c(=O)[nH]1
inactive: outcome [1] | Potency [2] | outcome [17] | Potency [5] | Potency [6] | Potency [8] | outcome [9] | outcome [10] | outcome [11] | Potency [19] | outcome [20] | Potency [13] | outcome [18] | Potency [14] | Potency [15] | outcome [16]

CCOc1ccccc1OCC
inactive: outcome [1] | Potency [2] | outcome [17] | outcome [4] | Potency [5] | Potency [6] | outcome [7] | Potency [8] | outcome [9] | outcome [10] | outcome [11] | Potency [13] | outcome [18] | Potency [14] | Potency [15] | outcome [16]

Cc1ncc(COP(=O)(O)O)c(C=O)c1O
inactive: Potency [2] | Potency [3] | outcome [17] | outcome [4] | Potency [5] | Potency [6] | outcome [7] | Potency [8] | outcome [9] | outcome [10] | outcome [11] | outcome [12] | Potency [13] | outcome [18] | Potency [14] | Potency [15] | outcome [16]

CCCCOC(=O)CCC(C)=O
inactive: outcome [1] | Potency [2] | outcome [17] | outcome [4] | Potency [5] | Potency [6] | outcome [7] | outcome [9] | outcome [10] | outcome [11] | outcome [12] | Potency [13] | outcome [18] | Potency [14] | Potency [15] | outcome [16]

CCOC(=O)c1cnc2c(cnn2CC)c1NN=C(C)C
inactive: Potency [2] | Potency [3] | outcome [17] | outcome [4] | Potency [5] | Potency [6] | outcome [7] | Potency [8] | outcome [9] | outcome [10] | outcome [11] | outcome [12] | outcome [20] | Potency [13] | outcome [18] | Potency [14] | Potency [15] | outcome [16]

CC1=CC(=O)[C@H]2C[C@@H]1C2(C)C
inactive: outcome [1] | Potency [2] | outcome [17] | outcome [4] | Potency [5] | Potency [6] | outcome [7] | Potency [8] | outcome [9] | outcome [11] | outcome [12] | Potency [13] | Potency [14] | Potency [15] | outcome [16]

[O-][n+]1cccc(CO)c1
inactive: outcome [1] | Potency [2] | outcome [17] | outcome [4] | Potency [5] | Potency [6] | outcome [7] | outcome [9] | outcome [11] | outcome [12] | outcome [20] | Potency [13] | outcome [18] | Potency [14] | outcome [16]

Nc1ccn([C@@H]2O[C@H](CO)[C@@H](O)C2(F)F)c(=O)n1
inactive: outcome [1] | Potency [2] | outcome [17] | outcome [4] | outcome [7] | Potency [8] | outcome [9] | outcome [11] | outcome [12] | Potency [13] | Potency [14] | Potency [15] | outcome [16]

CC1(C)OC[C@@H](COC(=O)CCc2ccc(OC[C@@H](O)CNCCNC(=O)N3CCOCC3)cc2)O1
inactive: Potency [2] | Potency [3] | outcome [17] | outcome [4] | Potency [5] | Potency [6] | outcome [7] | Potency [8] | outcome [9] | outcome [10] | outcome [11] | Potency [19] | outcome [12] | Potency [13] | outcome [18] | Potency [14] | outcome [16]

C=COCC1CCC(COC=C)CC1 (centres undefined)
inactive: outcome [1] | Potency [2] | outcome [17] | outcome [4] | Potency [5] | outcome [7] | Potency [8] | outcome [9] | outcome [11] | outcome [12] | Potency [13] | outcome [18] | Potency [14] | Potency [15] | outcome [16]

O=C(CO)[C@@H](O)[C@H](O)[C@@H](O)CO
inactive: outcome [1] | outcome [17] | Potency [5] | Potency [6] | outcome [7] | Potency [8] | outcome [10] | outcome [11] | outcome [12] | Potency [13] | outcome [18] | Potency [14] | Potency [15] | outcome [16]

NC(=O)N[C@@H](CCC(=O)O)C(=O)O
inactive: outcome [1] | outcome [17] | outcome [4] | Potency [5] | Potency [6] | outcome [7] | Potency [8] | outcome [9] | outcome [11] | outcome [20] | Potency [13] | outcome [18] | Potency [14] | outcome [16]

CC(C)C[C@@H](N)C(=O)O
inactive: cytotoxicity increase [1] -1.55% [at 15.8 µM] | cytotoxicity [2] -9.4% [at 15.8 µM] | cytotoxicity increase [17] -0.255% [at 15.8 µM] | activity change, negative = cytotoxic [4] 2.37% [at 15.8 µM] | activity change, negative = cytotoxicity [5] 1.4% [at 15.8 µM] | activity change, negative = cytotoxicity [6] 7.72% [at 15.8 µM] | activity change [7] 1.15% [at 15.8 µM] | activity change, negative = cytotoxicity [8] 0.397% [at 15.8 µM] | cytotoxicity increase [9] -17.7% [at 15.8 µM] | activity change, negative = cytotoxicity [10] -0.157% [at 19 µM] | viability change, negative = cytotoxic [11] -2.1% [at 19 µM] | outcome [20] | activity change, negative = inhibition [13] 7.66% [at 19 µM] | viability change, negative = cytotoxic [14] -2.88% [at 19 µM] | viability change, negative = cytotoxic [15] 1.81% [at 19 µM] | activity change [16] -0.808% [at 18.9 µM]
